Assay results: PubChem BioAssay AID1740 (National Center for Advancing Translational Sciences (NCATS), 2009)
Records with an inconclusive call do not appear. Calls of active or inactive are those of the source. Calls follow the shape of the dose curve; as a rule, active = well fitted activation curve with a large enough effect; inconclusive = small, poorly fitted or top-dose-only effect; inactive = no such curve, though single readings can be large or run the other way.

assay: Confirmation Concentration-Response Assay for Enhancers of SMN2 Splice Variant Expression; conditions: HEK293 SMN2-exon7-luciferase splicing reporter, luminescence, 30-36 h; series mostly up to 46.1 µM; activation: at the top concentration
From the text: NIH Chemical Genomics Center [NCGC] NIH Molecular Libraries Probe Production centers Network [MLPCN] MLPCN Grant: R03 MH084179-01 Assay Submitter (PI): Elliot Androphy NCGC Assay Overview: Spinal muscular atrophy (SMA) is caused by insufficient levels of the survival motor neuron protein SMN. The SMN locus on chromosome 5q13 contains two inverted copies of SMN called SMN1 and SMN2 which are 99% identical at the amino acid level. SMN1 is a fully functional protein and SMN2 skips exon 7 90% of the time. Skipping of exon 7 produces non-functional protein product. 10% of the SMN2 protein includes exon 7 and is fully functional. In the SMA disease state, mutations in the SMN1 locus are the cause of the disease state. Because only 10% of SMN2 is of the fully functional form, it is not sufficient to overcome the deficiency produced by the loss of the SMN1 product. A therapy that either increase the amount of SMN2 product made or to increase the inclusion of exon 7 has been proposed for the treatment of SMA. We have designed an assay to identify small molecules that can increase the amount of functional SMN2 product by appending a luciferase reporter gene after the native SMN2 gene, such that inclusion of exon 7 in the expressed product places the luciferase sequence in frame, thus generating functional luciferase enzyme.
NCGC Assay Protocol Summary: This screen utilizes a luciferase reporter gene assay, combining the promoter with the major portion of the native SMN2 cDNA (exons 1 -7, intron 8 , exon 8 fused to luciferase) stably expressed in HEK293 cells. Compounds that increase luciferase signal presumably enhance expression of the functional SMN2 splice variant. Passaging media contained DMEM w/ glutamax (+phenol red) 10% FCS, 1x pen/strep, 200 ug/ml hygro, 1x sodium pyruvate. Assay media contained DMEM w/ glutamax (-phenol red) 10% FCS, 1x pen strep, 1x pyruvate Sequence, Parameter, Value, Description (1) Cells, 5 uL, 2000 cells/well, 1536 TC treated White solid bottom plate (2) Time, 10-12 hours, 37C 5% CO2 (3) Compound, 23 nl, MLSMR Library (4) Control Compound, 23 nL, Sodium butyrate st 4.5mM (final) conc (5) Time, 30-36 hours, 37C 5% CO2 (6) Reagent, 3 ul, One Glo (TM) from Promega (7) Time, 5-15 minutes, Room temp (8) Detector, Viewlux: luminescent read, 60 second integration, high speed 2x binning Keywords: Spinal muscular atrophy, SMA, SMN2, high throughput screening, MLSMR, MLPCN, NIH Roadmap, qHTS and NCGC

activation, inactive:
O=c1[nH]c(=O)n(C2CCCO2)cc1Br (stereo not given) -5.56% [at 22.7 µM]
COc1ccc(-c2csc(N3CCC(c4ccccc4)CC3)n2)cc1 -18% [at 22.7 µM]
FC(F)(F)c1nnc(-c2ccccc2)nc1Oc1ccccc1 0.177% [at 22.7 µM]
O=[N+]([O-])c1ccc(-c2nnc(-c3ccccc3)c(N3CCOCC3)n2)cc1 -27% [at 22.7 µM]
Clc1ccc(-c2nnc(-c3ccccc3)nc2-c2c[nH]c3ccccc23)cc1 -10.1% [at 9.48 µM]
Cc1ccc(-c2nnc(-c3ccccc3)c(N3CCOCC3)n2)cc1 3.26% [at 9.48 µM]
FC(F)(F)c1cccc(-c2nnc(-c3ccccc3)c(N3CCOCC3)n2)c1 -5.49% [at 9.48 µM]
Clc1ccc(-c2nnc(-c3ccccc3)c(N3CCSCC3)n2)cc1 -1.83% [at 22.7 µM]
Cc1ccc(-c2csc(N3CCC(NS(=O)(=O)c4ccc5c(c4)OCCO5)CC3)n2)cc1 -59.4% [at 22.7 µM]
FC(F)C(F)(F)C1=CC(c2cccs2)=NCCN1 0.924%
O=C(Nc1nc(-c2ccc3ccccc3c2)cs1)C1CCN(S(=O)(=O)c2cccs2)CC1 -43.5% [at 22.7 µM]
CCC1=Nc2ccccc2-c2nnc(SC)nc2O1 -6.69% [at 22.7 µM]
c1ccc(-c2nnc(-c3ccccc3)c(-c3c[nH]c4ccccc34)n2)cc1 4.63% [at 22.7 µM]
OCCCNc1nc(-c2ccc(Br)cc2)nnc1-c1ccc(Cl)cc1 -38.2% [at 22.7 µM]
OCCCNc1nc(-c2ccc(Cl)cc2)nnc1-c1ccc(Br)cc1 -29.8% [at 22.7 µM]
CCC(=O)n1nc(NCc2ccccc2OC)nc1NCc1ccccc1OC -36.1%
Brc1nc2ncnc(NCc3ccco3)c2[nH]1 -18%
Clc1ccc(-c2nnc(-c3ccccc3)nc2N2CCSCC2)cc1 6.97% [at 9.48 µM]
Clc1nc(NCC2CCCO2)c2[nH]cnc2n1 (stereo not given) -10.1%
COC(=O)C1=C(CN2CCc3ccccc32)NC(=O)NC1c1cc(C)ccc1C (stereo not given) -40.4%
Cn1cnc2c(NCc3ccco3)ncnc21 -5.32%
c1coc(CNc2ncnc3nc[nH]c23)c1 6.63%
O=[N+]([O-])c1ccc(-c2nnc(-c3ccccc3)c(NCCCO)n2)cc1 23.6% [at 22.7 µM]
Cc1ccc(-c2nnc(-c3ccccc3)c(-c3ccccc3)n2)cc1 5.5% [at 22.7 µM]
Cc1ccc(C2c3c(oc4ccccc4c3=O)C(=O)N2CCCN2CCOCC2)o1 (stereo not given) 14.5%
Cc1nnc(-c2ccccc2)[nH]c1=O -2.84% [at 22.7 µM]
COc1nc(-c2ccc(Cl)cc2)nnc1C 7.47% [at 22.7 µM]
COCCCN1C(=O)C(=O)/C(=C(/O)c2ccc3c(c2)CC(C)O3)C1c1cccnc1 (stereo not given) 8.87%
CCCCOC(C)n1cc(F)c(=O)[nH]c1=O (stereo not given) -17.1% [at 22.7 µM]
N#C/C(=C\Nc1ccccc1SC(F)(F)F)c1nc(-c2ccc(Cl)cc2)cs1 -29.8%
Nn1c(SCC(=O)NCCC2=CCCCC2)nnc1C1CCCCC1 9.87%
Fc1ccc(Oc2nc(-c3ccccc3)nnc2C(F)(F)F)cc1 -16.3% [at 22.7 µM]
FC(F)(F)c1cccc(Oc2nc(-c3ccccc3)nnc2C(F)(F)F)c1 -14.5% [at 22.7 µM]
CC(C)(C)n1nnnc1C(c1ccc2ncccc2c1)N1CCSCC1 (stereo not given) -2.06%
CCCSc1nnc(Sc2nnnn2-c2ccccc2)s1 -84.7%

Potency, active:
CC(/C=C/C(=O)NO)=C\[C@@H](C)C(=O)c1ccc(N(C)C)cc1 1120 nM
COc1nc(-c2ccccc2)nnc1-c1ccccc1 2510 nM
Cn1c(C(=O)NCc2cccs2)cc2oc3ccccc3c21 2820 nM
OC[C@H]1O[C@@H](n2cnc3c(Nc4ccccc4)ncnc32)[C@H](O)[C@H]1O 8910 nM
Cc1oncc1C(=O)Nc1ccc(C(F)(F)F)cc1 7080 nM
